Results filed as inconclusive are left out. A call without a number means that no potency is given here. The source made the active and inactive calls. Calls come from the whole dose curve; as a rule, active = well fitted curve in the direction sought with a large enough effect; inconclusive = small, poorly fitted or top-dose-only effect, or another doubt; inactive = no such curve, though single readings can be large; an effect the other way counts as inactive or inconclusive.
Experiments:
[1] = qHTS of pediatric cancer cell lines to identify multiple opportunities for drug repurposing: Primary screen for control Hh wild type fibroblast cells (AID 1347106); note: nearly all actives have a fitted effect of over 55% in size
Procedure, shortened: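 Cells (500-1,000/well) in growth media were settled 5 h at 37 degrees C, then given compounds for 48 h. Viability was read as CellTiter-Glo luminescence. Primary runs used MIPE at 11 points (0.78 nM-46 µM) and NPC at 8 points (0.59 nM-46 µM); follow-ups used 11 points.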

[2] = qHTS of pediatric cancer cell lines to identify multiple opportunities for drug repurposing: Primary screen for Rh30 cells (AID 1347107); note: nearly all actives have a fitted effect of over 75% in size
Procedure, shortened: (§1)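 Viability after 48 h compound treatment at 37C, 500-1,000 cells/well, read as ATP luminescence with CellTiter-Glo. Primary screens used 11-point (MIPE, 0.78 nM-46 µM) or 8-point (NPC, 0.59 nM-46 µM) final concentrations; follow-up screens used 11-point dilutions.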

[3] = qHTS of pediatric cancer cell lines to identify multiple opportunities for drug repurposing: Primary screen for Rh41 cells (AID 1347108); note: nearly all actives have a fitted effect of over 70% in size
Procedure, shortened: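 Quantitative HTS format: each compound titrated (MIPE 11 points from 0.78 nM, NPC 8 points from 0.59 nM) onto cells plated 5 hours earlier. After 48 h at 37 degrees C, CellTiter-Glo luminescence was recorded.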

[4] = qHTS of pediatric cancer cell lines to identify multiple opportunities for drug repurposing: Confirmatory screen for NB1643 cells (AID 1347109); note: nearly all actives have a fitted effect of over 45% in size
Procedure, shortened: as §1

[5] = qHTS of pediatric cancer cell lines to identify multiple opportunities for drug repurposing: Confirmatory screen for A673 cells (AID 1347110); note: nearly all actives have a fitted effect of over 65% in size
Procedure, shortened: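 Forty-eight-hour viability assay. Follow-up compounds ran at 11-point dilutions; positive control bortezomib at 2.3 uM final, neutral control DMSO.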

[6] = qHTS of pediatric cancer cell lines to identify multiple opportunities for drug repurposing: Confirmatory screen for SK-N-MC cells (AID 1347111);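 note: cells exposed to compound for 48 h before the readout; nearly all actives have a fitted effect of over 70% in size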
Procedure, shortened: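 SK-N-MC cells at 500-1,000 cells/well in growth media were pre-incubated 5 h, then exposed to compounds at 11-point dilutions for 48 h at 37 degrees C, 5% CO2. Viability was read as CellTiter-Glo luminescence.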

[7] = qHTS of pediatric cancer cell lines to identify multiple opportunities for drug repurposing: Confirmatory screen for BT-12 cells (AID 1347112); note: nearly all actives have a fitted effect of over 55% in size
Procedure, shortened: as §1

[8] = qHTS of pediatric cancer cell lines to identify multiple opportunities for drug repurposing: Confirmatory screen for DAOY cells (AID 1347114); note: nearly all actives have a fitted effect of over 65% in size
Procedure, shortened: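 Viability measured as metabolically active cells via CellTiter-Glo luminescence following 48 hours of compound exposure, 11-point dilutions in confirmatory testing. 500-1,000 cells/well plated 5 hours before dosing; controls were DMSO and 2.3 µM bortezomib.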

[9] = qHTS of pediatric cancer cell lines to identify multiple opportunities for drug repurposing: Confirmatory screen for BT-37 cells (AID 1347117); note: nearly all actives have a fitted effect of over 55% in size
Procedure, shortened: as §1

[10] = qHTS of pediatric cancer cell lines to identify multiple opportunities for drug repurposing: Confirmatory screen for TC32 cells (AID 1347118); note: nearly all actives have a fitted effect of over 65% in size
Procedure, shortened: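 TC32 cells, 500-1,000/well in growth medium, compound-treated 48 h at 37 °C; viability from CellTiter-Glo luminescence. Primary screen: MIPE 11-point (0.78 nM–46 µM final), NPC 8-point (0.59 nM–46 µM final); confirmatory at 11-point dilutions.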
Potency is the fitted concentration of half-maximal effect.

## CC(=O)N[C@@H](CS)C(=O)O
[1]
  Potency: inactive
[2]
  Potency: inactive
[3]
  Potency: inactive

## Cc1ccn(-c2ccc(-c3ncco3)cc2)c(=O)c1-c1ccc2nc(N)ncc2c1
[1]
  Potency: inactive
[2]
  Potency: inactive
[3]
  Potency: inactive

## O=C1C[C@@H](c2ccc(O)cc2)Oc2cc(O)cc(O)c21
[1]
  Potency: inactive
[2]
  Potency: inactive
[3]
  Potency: inactive

## C[C@H](NC(=O)c1sccc1OCc1ccc(Cl)cc1)c1ccccc1
[1]
  Potency: inactive
[2]
  Potency: 18.7 µM (active)
[3]
  Potency: 16.6 µM (active)

## O=C(Nc1c(Cl)cncc1Cl)c1ccc(OC(F)F)c(OCC2CC2)c1
[1]
  Potency: inactive
[2]
  Potency: inactive
[3]
  Potency: inactive

## CC(C)(C)C(=O)Oc1ccc2c(c1)nc(NC(=O)c1cccc([N+](=O)[O-])c1)n2CCCO
[1]
  Potency: inactive
[2]
  Potency: inactive
[3]
  Potency: inactive

## O=C(OCC#CCSc1nnc(-c2cccc3ccccc23)o1)c1cc2ccccc2s1
[1]
  Potency: inactive
[2]
  Potency: inactive
[3]
  Potency: inactive

## C[N+](C)(C)CCCCCC[N+](C)(C)C
[1]
  Potency: inactive
[2]
  Potency: inactive
[3]
  Potency: inactive

## COc1ccc2cc(-c3nc(-c4ccc(S(C)=O)cc4)[nH]c3-c3ccncc3)ccc2c1 (stereo not drawn)
[1]
  Potency: inactive
[2]
  Potency: inactive
[3]
  Potency: inactive

## Oc1ccc(C2=Cc3ccc(O)cc3OC2)cc1
[1]
  Potency: inactive
[2]
  Potency: 11.8 µM (active)
[3]
  Potency: 5.9 µM (active)

## CNC(=O)c1ccc2cc(C3(O)CCn4cncc43)ccc2c1 (stereo not drawn)
[1]
  Potency: inactive
[2]
  Potency: inactive
[3]
  Potency: inactive

## CC=CCC=CCCC(=O)[C@H]1O[C@@H]1C(N)=O
[1]
  Potency: inactive
[2]
  Potency: inactive
[3]
  Potency: inactive

## O=C1C(Cl)=C(NCCN2CCOCC2)C(=O)c2ncccc21
[1]
  Potency: 11.8 µM (active)
[2]
  Potency: 8.33 µM (active)
[3]
  Potency: 4.69 µM (active)
[4]
  Potency: 4.14 µM (active)
[5]
  Potency: 2.08 µM (active)
[6]
  Potency: 1.04 µM (active)
[7]
  Potency: 2.61 µM (active)
[8]
  Potency: 7.37 µM (active)
[9]
  Potency: 1.47 µM (active)
[10]
  Potency: 1.04 µM (active)

## CN1[C@@H]2CCC[C@@H]1CC(NC(=O)c1nn(C)c3ccccc13)C2 (stereo partly drawn)
[1]
  Potency: inactive
[2]
  Potency: inactive
[3]
  Potency: inactive

## CC1(C)O[C@H]2C[C@@H]3[C@H]4CCC5=CC(=O)C=C[C@]5(C)[C@@]4(F)[C@@H](O)C[C@]3(C)[C@]2(C(=O)CO)O1
[1]
  Potency: inactive
[2]
  Potency: inactive
[3]
  Potency: inactive
[4]
  Potency: inactive
[5]
  Potency: inactive
[6]
  Potency: inactive
[7]
  Potency: inactive
[8]
  Potency: inactive
[9]
  Potency: inactive

## O=C(NC1CCOCC1)c1ccc(-c2cc(-c3cn[nH]c3-c3ccccn3)ccn2)cc1
[1]
  Potency: inactive
[2]
  Potency: inactive
[3]
  Potency: inactive

## CCC(=O)O[C@]1(C(=O)CO)CC[C@H]2[C@@H]3CCC4=CC(=O)CC[C@]4(C)[C@@H]3CC[C@@]21C
[1]
  Potency: inactive
[2]
  Potency: inactive
[3]
  Potency: inactive

## COc1ccc(-c2coc3cc(O)ccc3c2=O)cc1
[1]
  Potency: inactive
[2]
  Potency: inactive
[3]
  Potency: inactive

## CCN1CCC[C@H]1CNC(=O)c1cc(S(N)(=O)=O)ccc1OC
[1]
  Potency: inactive
[2]
  Potency: inactive
[3]
  Potency: inactive

## CO[C@@H](C(=O)N1Cc2[nH]nc(NC(=O)c3ccc(N4CCN(C)CC4)cc3)c2C1)c1ccccc1
[1]
  Potency: 9.35 µM (active)
[2]
  Potency: inactive
[3]
  Potency: 0.469 µM (active)

## COC(=O)C1=CO[C@@H](O)[C@@H]2C(CO)=CC[C@@H]12
[1]
  Potency: inactive
[2]
  Potency: inactive
[3]
  Potency: inactive

## COc1ccc2c(Oc3ccc(NC(=O)c4c(C)n(CC(C)(C)O)n(-c5ccccc5)c4=O)nc3)ccnc2c1
[1]
  Potency: inactive
[2]
  Potency: inactive
[3]
  Potency: inactive

## N#CC1(c2ccc(NC(=O)c3cccnc3NCc3ccncc3)cc2)CCCC1
[1]
  Potency: inactive
[2]
  Potency: inactive
[3]
  Potency: inactive

## NC[C@@H]1O[C@@H](O[C@H]2[C@@H](O)[C@H](O[C@@H]3[C@@H](O)[C@@H](N)C[C@H](N)[C@H]3O[C@H]3O[C@H](CN)[C@@H](O)[C@@H](O)[C@H]3N)O[C@H]2CO)[C@H](N)[C@@H](O)[C@@H]1O
[1]
  Potency: inactive
[2]
  Potency: inactive
[3]
  Potency: inactive

## O=C(O)Cc1cccc2ccccc12
[1]
  Potency: inactive
[2]
  Potency: inactive
[3]
  Potency: inactive

## CCOC(=O)O[C@]1(C(=O)OCCl)CC[C@@H]2[C@H]3CCC4=CC(=O)C=C[C@]4(C)[C@@H]3[C@@H](O)C[C@@]21C
[1]
  Potency: inactive
[2]
  Potency: inactive
[3]
  Potency: inactive

## NCCS
[1]
  Potency: inactive
[2]
  Potency: inactive
[3]
  Potency: inactive

## CC(C)C[C@H](CC(=O)O)C(=O)N[C@@H](Cc1c[nH]c2ccccc12)C(=O)N[C@@H](C)c1ccccc1
[1]
  Potency: inactive
[2]
  Potency: inactive
[3]
  Potency: inactive

## CCn1cc(C(=O)O)c(=O)c2ccc(C)nc21
[1]
  Potency: inactive
[2]
  Potency: inactive
[3]
  Potency: inactive

## CC(C)NCC(O)COc1cccc2[nH]ccc12 (stereo not drawn)
[1]
  Potency: inactive
[2]
  Potency: inactive
[3]
  Potency: inactive

Reference: PubChem BioAssay (NCATS)
